# Calls of active or inactive are those of the source. The call rests on the fitted dose curve; in most records, active means well fitted curve in the direction sought with a large enough effect; inconclusive means small, poorly fitted or top-dose-only effect, or another doubt; inactive means no such curve, though single readings can be large or run the other way.
# Molecular target: alpha-glucosidase (Oryza sativa, rice) (UniProt Q653V4)
# Assay: Counterscreen for Glucocerebrosidase Inhibitors: qHTS Assay for Rice alpha-Glucosidase at pH 5.0 (AID 997)
# Conditions: rice alpha-glucosidase enzyme activity; series mostly up to 76.9 µM
# Method in brief: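 Endpoint fluorogenic assay at pH 5.0: compounds (0.7 nM to 77 uM) titrated against 4 nM rice enzyme and 400 uM 4-MU-alpha-glucoside for 20 min at room temperature; NaOH/glycine stop, read ex 365/em 440 nm, Hill-fitted AC50.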
compound,measurement,value
NC(=NCc1ccc(Cl)c(Cl)c1)NC(=O)c1nc(Cl)c(N)nc1N,outcome,inactive
